From PubChem BioAssay (NCATS)
Where “and” joins values, the source holds several entries; their conditions need not be identical. Identical values can stand only once. Inconclusive results are not listed. Entries that show only a call come without a potency. Some compounds were tested as several samples or in several runs, with calls that do not always agree. Calls of active or inactive are those of the source. Calls follow the shape of the dose curve; as a rule, active = well fitted inhibition curve with a large enough effect; inconclusive = small, poorly fitted or top-dose-only effect; inactive = flat fitted curve, though single readings scatter.

Test system: MCC-26
Assay: qHTS assay to identify novel small-molecules to repurpose for Merkel cell carcinoma treatment (AID 1296009); also: nearly all actives have a fitted effect of over 60% in size
Conditions: MCC and control cell lines, CellTiter-Glo viability, 72 h; series mostly up to 46 µM; activity change, negative = cytotoxicity: at the top concentration
Description: MCC is a rare and aggressive neuroendocrine skin cancer with limited treatment options. Approximately 80% of MCCs have the Merkel cell polyomavirus (MCPyV) DNA integrated into the host genome (virus-positive: VP-MCC) and viral oncogenes drive oncogenesis. The remaining MCCs are virus-negative (VN-MCC) and are caused by UV mutagenesis. To identify novel treatments for VP-MCC and/or VN-MCC we screened three VP-MCC cell lines (WAGA, MKL-1, MKL-2), three VN-MCC cell lines (MCC-13, MCC-26, UISO), and four immortalized, non-transformed control cell lines (HaCaT, HEK293T, CRL7250, NIH-3T3) against ~2,400 compounds in the NCGC Pharmaceutical Collection (NPC) and ~1,900 compounds in the Mechanism Interrogation PlatE (MiPE). Using cell viability as a readout (CellTiter-Glo assay) we found both overlapping and distinct drugs that can be repurposed for the treatment of VP-MCC and VN-MCC.
A high-throughput screen was conducted in 1536-well white flat bottom plates (Corning) on a Kalypsys robotic system. Cell lines WAGA, MKL-1, MKL-2, MCC-13, MCC-26, UISO, HaCaT, HEK293T, CRL7250, and NIH-3T3 were screened against 2 small molecule annotated drug libraries NPC and MIPE in dose response (8 and 11 pt. respectively) measuring cell viability after 72 hours of incubation. […] A 1,536 pintool (Kalypsys) was used to transfer 23 nL of compound in DMSO to the 1,536-well assay plates. After 72 hr incubation at 37 degree celsius, 2.5 uL of CellTiter-Glo (Promega) was dispensed into each well using a BiorapTR. Plates were incubated at room temperature for 10 min, transferred to a ViewLux (PerkinElmer) and the luminescence was recorded using an exposure time of 2 seconds. Relative luminescence units (RLUs) were normalized to in-plate controls (no cells as a positive (cytotoxicity) control, DMSO as negative control) and the normalized data was processed using NCATS in-house software.
Potency is read from the fitted curve at half-maximal effect.

SMILES	Potency	activity change, negative = cytotoxicity
CC[C@H](NC(C)C)[C@H](O)c1ccc(O)c2[nH]c(=O)ccc12	inactive	
COC(c1ccccc1)(c1ccccc1)[C@H](Oc1nc(C)cc(C)n1)C(=O)O	inactive	
CCOCC(O)COc1ccc(NC(=O)CC[S+](C)C)cc1 (stereo not given)	inactive	
O=C(O)c1cccnc1	inactive	
Cc1cccc(N(C)C(=S)Oc2ccc3ccccc3c2)c1	inactive	
C1CCC(C(CC2CCCCN2)C2CCCCC2)CC1 (stereo not given)	21.1 µM (active) and inactive	
CCN(CC)CC#CCOC(=O)C(O)(c1ccccc1)C1CCCCC1 (stereo not given)		-7% (inactive)
CCC(=O)O[C@]1(C(=O)CCl)[C@@H](C)C[C@H]2[C@@H]3CCC4=CC(=O)C=C[C@]4(C)[C@@]3(F)[C@@H](O)C[C@@]21C	inactive	
COc1ccc(-c2ccc3cc(C(=O)O)ccc3c2)cc1C12CC3CC(CC(C3)C1)C2	inactive	
NC(=O)c1cccnc1	inactive	
CS(=O)(=O)c1ccc([C@@H](O)[C@@H](CO)NC(=O)C(Cl)Cl)cc1	inactive	
O=C(O)CCn1c2c(c3ccccc31)C[C@H](NS(=O)(=O)c1ccc(F)cc1)CC2	inactive	
CC(=O)[C@H]1CC[C@H]2[C@@H]3CC=C4C[C@@H](O)CC[C@]4(C)[C@H]3CC[C@]12C	inactive	
CCn1cc(C(=O)O)c(=O)c2cc(F)c(N3CCNCC3)nc21	inactive	
S=P(N1CC1)(N1CC1)N1CC1	inactive	
CCOc1cc(N)c(Cl)cc1C(=O)NCC1CN(Cc2ccc(F)cc2)CCO1 (stereo not given)	inactive	
CNS(=O)(=O)CCc1ccc2[nH]cc(C3CCN(C)CC3)c2c1	inactive	
CC(=O)[C@H]1CC[C@H]2[C@@H]3CCC4=CC(=O)CC[C@]4(C)[C@H]3CC[C@]12C		-1.74% (inactive)
NCCCC(O)(P(=O)(O)O)P(=O)(O)O	inactive	
CC1=CC(=O)c2ccccc2C1=O	inactive	

SMILES	Potency	activity change, negative = cytotoxicity
O=C(O)c1cc(=O)[nH]c(=O)[nH]1	inactive	
CO[C@@H]1[C@@H](OC(N)=O)[C@@H](O)[C@H](Oc2ccc3c(O)c(NC(=O)c4ccc(O)c(CC=C(C)C)c4)c(=O)oc3c2C)OC1(C)C	inactive	
CC(=O)Oc1ccccc1C(=O)Nc1ncc([N+](=O)[O-])s1	inactive	
CCc1c2c(nc3ccc(OC(=O)N4CCC(N5CCCCC5)CC4)cc13)-c1cc3c(c(=O)n1C2)COC(=O)[C@]3(O)CC	16.8 µM (active)	
CNC1CCCN(c2c(F)cc3c(=O)c(C(=O)O)cn(C4CC4)c3c2OC)C1 (stereo not given)	inactive	
CC(C)C1CCC(C(=O)N[C@H](Cc2ccccc2)C(=O)O)CC1 (stereo not given in full)	inactive	
NNC(=O)c1ccncc1	inactive	
CN(C)CCc1c[nH]c2ccc(C[C@H]3COC(=O)N3)cc12	inactive	
O=S(=O)(c1cccc2cnccc12)N1CCCNCC1	inactive	
CCCCOc1ccc(CC(=O)NO)cc1		-7.74% (inactive)
O=P(O)(O)C(O)(Cc1cccnc1)P(=O)(O)O	inactive	
Cn1nnc2c(C(N)=O)ncn2c1=O	inactive	
CCc1cc(C(N)=S)ccn1	inactive	
CCCc1cc(C(N)=S)ccn1	inactive	
O=C(NCC1CN(c2ccc(N3CCOCC3=O)cc2)C(=O)O1)c1ccc(Cl)s1 (stereo not given)	inactive	
CCC(=O)O[C@]1(C(=O)SCF)[C@H](C)C[C@H]2[C@@H]3C[C@H](F)C4=CC(=O)C=C[C@]4(C)[C@@]3(F)[C@@H](O)C[C@@]21C	inactive	
NC(=O)c1ccc2[nH]ccc2c1		-10.8% (inactive)
CN1CCCC(n2nc(Cc3ccc(Cl)cc3)c3ccccc3c2=O)CC1 (stereo not given)	inactive and 11.8 µM (active)	
CC(C)(C#N)c1cc(Cn2cncn2)cc(C(C)(C)C#N)c1		5.73% (inactive)
CC(C)NCC(O)c1ccc(NS(C)(=O)=O)cc1 (stereo not given)		6.24% (inactive)
